# Reference: PubChem BioAssay (Tox21)
# “And” between values parts separate entries of the source, which are not always exact repeats. Equal entries are not always repeated. The source holds several records for some structures; these can differ, active in one and inactive in another. The source made the active and inactive calls. Entries that show only a call come without a potency. Unless noted, calls follow the shape of the dose curve; as a rule, active = well fitted curve in the direction sought with a large enough effect in the repeat runs; inconclusive = weak or mixed curves; inactive = no such curve, though single readings can be large; an effect the other way counts as inactive or inconclusive.
# Assays:
# [1] = qHTS assay to identify small molecule antagonists of the glucocorticoid receptor (GR) signaling pathway - cell viability counter screen (AID 720693); also: nearly all actives have a fitted effect of over 55% in size
# [2] = qHTS assay for identifying genotoxic compounds that show differential cytotoxicity against isogenic chicken DT40 cell lines with known DNA damage response pathways - wild type cell line (AID 743012); also: nearly all actives have a fitted effect of over 60% in size; also: potency is read from the fitted curve at half-maximal effect
# Method in brief: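 Viability by ATP luminescence (CellTiter-Glo, 30 min RT) after 40 h compound treatment at 37 C/5% CO2, using 300 parental DNA repair-proficient DT40 cells per well.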
# [3] = qHTS assay for identifying genotoxic compounds that show differential cytotoxicity against isogenic chicken DT40 cell lines with known DNA damage response pathways - Rev3 mutant cell line (AID 743014); also: nearly all actives have a fitted effect of over 55% in size; also: potency is read from the fitted curve at half-maximal effect
# [4] = qHTS assay for identifying genotoxic compounds that show differential cytotoxicity against isogenic chicken DT40 cell lines with known DNA damage response pathways - Rad54/Ku70 mutant cell line (AID 743015); also: nearly all actives have a fitted effect of over 60% in size; also: potency is read from the fitted curve at half-maximal effect
# [5] = qHTS assay to identify small molecule antagonists of the androgen receptor (AR) signaling pathway - cell viability counter screen (AID 743033; also: nearly all actives have a fitted effect of over 45% in size)
# [6] = qHTS assay to identify small molecule antagonists of the androgen receptor (AR) signaling pathway using the MDA cell line - cell viability counter screen (AID 743041; also: nearly all actives have a fitted effect of over 45% in size; also: potency is read from the fitted curve at half-maximal effect)
# Method in brief: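 Using the breast carcinoma line MDA-kb2 AR-luc, test chemicals were co-incubated with R1881 for 16 h; CellTiter-Fluor reagent, added at 15.5 h, provided a fluorescence measure of live cells.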
# [7] = qHTS assay to identify small molecule antagonists of the thyroid receptor (TR) signaling pathway - cell viability counter screen (AID 743064); also: nearly all actives have a fitted effect of over 50% in size; also: potency is read from the fitted curve at half-maximal effect
# Method in brief: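 Plate GH3.TRE-Luc cells; incubate 4 h at 37 °C; add compound, then T3 to 1 nM final; incubate 23.5 h; add CellTiter-Fluor; incubate 30 min at 37 °C, 5% CO2; read fluorescence.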
# [8] = tested on: thyroid hormone receptor (rat, GH3 cells); assay: qHTS assay to identify small molecule agonists of the thyroid receptor (TR) signaling pathway (AID 743066; calls by dose curve)
# [9] = qHTS assay to identify small molecule antagonists of the estrogen receptor alpha (ER-alpha) signaling pathway - cell viability counter screen (AID 743074; calls by dose curve; also: nearly all actives have a fitted effect of over 45% in size)
# [10] = qHTS assay to identify small molecule antagonists of the estrogen receptor alpha (ER-alpha) signaling pathway using the BG1 cell line - cell viability counter screen (AID 743081);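 also: compound given together with 17beta-estradiol as the ER stimulus; nearly all actives have a fitted effect of over 45% in size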; also: potency is read from the fitted curve at half-maximal effect
# Aromatase (Homo sapiens) = Aromatase (Homo sapiens) (UniProt P11511); assay: qHTS assay to identify aromatase inhibitors (AID 743083); also: nearly all actives have a fitted effect of over 55% in size; also: potency is read from the fitted curve at half-maximal effect
# [11] = qHTS assay to identify small molecule antagonists of the thyroid receptor (TR) signaling pathway (AID 743065); also: nearly all actives have a fitted effect of over 55% in size; also: potency is read from the fitted curve at half-maximal effect
# Method in brief: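 Antagonism measured as loss of luciferase signal in GH3 cells stably carrying a TRE-luciferase reporter, co-treated with compound and T3 (1 nM final) for 23.5 h at 37 C. Viability was read in the same well by CellTiter-Fluor.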
# [12] = target: Estrogen receptor (Homo sapiens) (UniProt P03372); assay: qHTS assay to identify small molecule antagonists of the estrogen receptor alpha (ER-alpha) signaling pathway (AID 743069; active = well fitted curve in the direction sought with a large enough effect in the signal ratio in the repeat runs, not every such curve was filed as active; inconclusive = weak or mixed curves, or effect the other way; inactive = no such curve, though single readings can be large or run the other way; the % refers to the signal ratio)
# Method in brief: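 Fluorescence intensity from a beta-lactamase FRET substrate served as the read-out. Cells: HEK293 with stably integrated ER-alpha-UAS-bla reporter. Agonist 17beta-estradiol was co-added with compounds; incubation 18 hr at 37C, substrate 2 hr at room temperature.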
# [13] = target: Estrogen receptor (Homo sapiens) (UniProt P03372); assay: qHTS assay to identify small molecule agonists of the estrogen receptor alpha (ER-alpha) signaling pathway (AID 743075; calls by dose curve; also: potency is read from the fitted curve at half-maximal effect)
# [14] = target: Estrogen receptor (Homo sapiens) (UniProt P03372); assay: qHTS assay to identify small molecule agonists of the estrogen receptor alpha (ER-alpha) signaling pathway using the BG1 cell line (AID 743079); also: nearly all actives have a fitted effect of over 20% in size; also: potency is read from the fitted curve at half-maximal effect
# [15] = target: Androgen receptor (Homo sapiens) (UniProt P10275); assay: qHTS assay to identify small molecule antagonists of the androgen receptor (AR) signaling pathway (AID 743035; active = well fitted inhibition curve with a large enough effect in the signal ratio in the repeat runs, not every such curve was filed as active; inconclusive = weak or mixed curves, or effect the other way; inactive = no such curve, though single readings can be large or run the other way; the % refers to the signal ratio)
# Method in brief: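 Antagonist mode: AR-bla HEK293 cells co-treated with test compounds and agonist R1881 for 16 h at 37C, 5% CO2. Beta-lactamase activity read as FRET fluorescence after 2 h room-temperature substrate loading.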
# [16] = target: Androgen receptor (Homo sapiens) (UniProt P10275); assay: qHTS assay to identify small molecule agonists of the androgen receptor (AR) signaling pathway (AID 743036; active = well fitted activation curve with a large enough effect in the signal ratio in the repeat runs, with a control signal flat, not every such curve was filed as active; inconclusive = weak or mixed curves, or effect the other way; inactive = no such curve, though single readings can be large or run the other way; the % refers to the signal ratio)
# Method in brief: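 Reporter line: GeneBLAzer AR-UAS-bla-GripTite (HEK293). Steps: plate cells, 4 h rest, add compounds, 16 h at 37C, add LiveBLAzer B/G substrate, 2 h at RT, read fluorescence.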
# [17] = target: Androgen receptor (Homo sapiens) (UniProt P10275); assay: qHTS assay to identify small molecule agonists of the androgen receptor (AR) signaling pathway using the MDA cell line (AID 743040; also: nearly all actives have a fitted effect of over 20% in size); details: MDA-kb2 AR-luc cells, MMTV luciferase, 16 h; activity change: at 70.3 µM (top of the series), stronger effect = higher value
# Method in brief: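 Stable MMTV-luciferase reporter in MDA-kb2 cells; note the promoter carries GR as well as AR response elements. 16 h compound treatment, 37C, 0% CO2; ONE-Glo luminescence endpoint.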
# [18] = target: Androgen receptor (Homo sapiens) (UniProt P10275); assay: qHTS assay to identify small molecule antagonists of the androgen receptor (AR) signaling pathway using the MDA cell line (AID 743042; also: nearly all actives have a fitted effect of over 55% in size; also: potency is read from the fitted curve at half-maximal effect)
# Method in brief: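 Antagonist mode: compounds plus R1881 agonist added to MDA-kb2 AR-luc cells, incubated 16 h at 37C. Luciferase reporter luminescence quantified, with multiplexed CellTiter-Fluor readout for cell viability.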
# [19] = qHTS assay to identify small molecule antagonists of the estrogen receptor alpha (ER-alpha) signaling pathway using the BG1 cell line (AID 743080; calls by dose curve; also: nearly all actives have a fitted effect of over 25% in size)
# Method in brief: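 Antagonist mode: compounds in DMSO were pinned onto BG1-Luc-4E2 cells alongside 17beta-estradiol agonist, incubated 21.5 h, and ERE-driven luciferase measured with ONE-Glo. Cytotoxicity was multiplexed using CellTiter-Fluor fluorescence.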
# Chain of Aromatase (Homo sapiens) (P11511 whole entry, looked up): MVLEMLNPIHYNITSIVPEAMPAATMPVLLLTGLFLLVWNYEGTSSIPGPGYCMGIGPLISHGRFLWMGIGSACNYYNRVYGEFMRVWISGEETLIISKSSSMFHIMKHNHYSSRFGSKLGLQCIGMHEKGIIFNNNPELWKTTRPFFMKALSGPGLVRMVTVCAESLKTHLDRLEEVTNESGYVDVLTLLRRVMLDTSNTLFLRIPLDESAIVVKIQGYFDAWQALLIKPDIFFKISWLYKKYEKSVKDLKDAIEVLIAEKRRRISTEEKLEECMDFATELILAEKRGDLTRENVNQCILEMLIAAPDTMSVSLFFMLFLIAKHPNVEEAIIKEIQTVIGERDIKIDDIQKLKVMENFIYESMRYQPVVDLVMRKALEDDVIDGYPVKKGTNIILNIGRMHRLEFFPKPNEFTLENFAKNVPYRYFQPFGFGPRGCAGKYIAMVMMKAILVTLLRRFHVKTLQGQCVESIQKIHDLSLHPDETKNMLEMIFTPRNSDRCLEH
# Chain of Androgen receptor (Homo sapiens) (P10275 whole entry, looked up): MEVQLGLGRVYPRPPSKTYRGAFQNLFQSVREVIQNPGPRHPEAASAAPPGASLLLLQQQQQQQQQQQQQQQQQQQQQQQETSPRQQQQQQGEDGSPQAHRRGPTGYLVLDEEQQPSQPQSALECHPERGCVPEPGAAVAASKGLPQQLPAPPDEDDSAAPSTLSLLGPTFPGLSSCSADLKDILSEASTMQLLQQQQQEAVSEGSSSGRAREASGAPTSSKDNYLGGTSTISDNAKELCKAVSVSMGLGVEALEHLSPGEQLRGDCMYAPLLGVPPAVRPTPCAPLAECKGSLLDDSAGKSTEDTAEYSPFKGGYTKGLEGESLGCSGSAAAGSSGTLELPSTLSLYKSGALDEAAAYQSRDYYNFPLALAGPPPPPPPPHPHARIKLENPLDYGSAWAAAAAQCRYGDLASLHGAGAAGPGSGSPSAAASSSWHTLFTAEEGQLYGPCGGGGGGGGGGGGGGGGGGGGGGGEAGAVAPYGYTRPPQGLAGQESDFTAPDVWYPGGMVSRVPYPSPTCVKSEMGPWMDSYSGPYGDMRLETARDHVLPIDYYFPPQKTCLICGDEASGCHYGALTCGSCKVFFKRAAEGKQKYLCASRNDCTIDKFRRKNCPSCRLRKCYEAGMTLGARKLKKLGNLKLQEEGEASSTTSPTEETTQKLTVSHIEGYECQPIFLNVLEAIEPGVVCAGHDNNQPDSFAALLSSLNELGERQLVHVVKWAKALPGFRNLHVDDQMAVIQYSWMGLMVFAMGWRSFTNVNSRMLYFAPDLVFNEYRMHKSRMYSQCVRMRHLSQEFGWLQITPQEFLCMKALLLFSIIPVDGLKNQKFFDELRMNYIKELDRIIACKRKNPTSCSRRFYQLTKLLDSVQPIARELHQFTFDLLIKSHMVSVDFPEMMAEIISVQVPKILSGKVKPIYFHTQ
# Chain of Estrogen receptor (Homo sapiens) (P03372 whole entry, looked up): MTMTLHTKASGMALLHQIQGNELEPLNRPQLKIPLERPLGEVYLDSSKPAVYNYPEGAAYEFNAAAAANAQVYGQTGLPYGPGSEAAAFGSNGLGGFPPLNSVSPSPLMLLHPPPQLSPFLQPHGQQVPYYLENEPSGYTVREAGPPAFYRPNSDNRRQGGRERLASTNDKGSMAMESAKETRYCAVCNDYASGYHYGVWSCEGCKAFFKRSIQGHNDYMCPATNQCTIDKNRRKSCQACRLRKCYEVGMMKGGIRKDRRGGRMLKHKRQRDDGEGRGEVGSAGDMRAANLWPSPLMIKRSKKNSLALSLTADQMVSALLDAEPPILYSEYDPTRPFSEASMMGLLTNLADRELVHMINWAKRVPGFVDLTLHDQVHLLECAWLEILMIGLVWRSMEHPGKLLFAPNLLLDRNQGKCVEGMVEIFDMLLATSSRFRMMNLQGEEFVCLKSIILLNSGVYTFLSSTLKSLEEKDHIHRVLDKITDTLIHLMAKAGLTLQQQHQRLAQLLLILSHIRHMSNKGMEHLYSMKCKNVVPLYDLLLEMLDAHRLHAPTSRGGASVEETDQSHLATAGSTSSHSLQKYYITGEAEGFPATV
Structure (SMILES),Potency [1],Potency [2],Potency [3],Potency [4],Potency [5],Potency [6],Potency [7],Potency [8],Potency [9],Potency [10],Potency (Aromatase (Homo sapiens)),Potency [11],Potency [12],Potency [13],Potency [14],Potency [15],Potency [16],Potency [17],Potency [18],Potency [19]
O=Cc1ccco1,inactive,inactive,inactive,inactive,inactive,inactive,inactive,inactive,inactive,inactive,inactive,–,–,–,–,–,–,–,–,–
Nc1ccc(-c2ccccc2)cc1,inactive,–,inactive and 54.5 µM (active),inactive and 30.6 µM (active),inactive,inactive,inactive,inactive,inactive,inactive,inactive,inactive,inactive,inactive,25 nM (active) and 10.9 µM (active),–,–,–,–,–
CCCCCCCCOC(=O)c1ccccc1C(=O)OCCCCCCCC,inactive,–,inactive,inactive,inactive,inactive,inactive,inactive,inactive,inactive,inactive,inactive,inactive,inactive,inactive,inactive,inactive,inactive,inactive,inactive
CCOP(=S)(OCC)O/N=C(\C#N)c1ccccc1,inactive,–,inactive,inactive,inactive,inactive,inactive,inactive,inactive,inactive,inactive,inactive,–,–,–,–,–,–,–,–
CCN(CC)C(=O)/C(Cl)=C(\C)OP(=O)(OC)OC,inactive,–,inactive,inactive,inactive,inactive,inactive,inactive,inactive,inactive,inactive,inactive,inactive,inactive,inactive,inactive,inactive,inactive,inactive,inactive
NC(=S)Nc1ccccc1,inactive,–,inactive,inactive,inactive,inactive,inactive,inactive,inactive,inactive,inactive,inactive,inactive,inactive,inactive,–,–,–,–,inactive
CC(C)(OOC(C)(C)c1ccccc1)c1ccccc1,inactive,inactive and 54.5 µM (active),–,30.6 µM (active),inactive,inactive,42.7 µM (active),inactive,inactive,inactive,inactive,53.7 µM (active) and 43.3 µM (active),–,–,–,inactive,inactive,inactive,inactive,–
OCC(O)CO,inactive,–,inactive,inactive,inactive,inactive,inactive,inactive,inactive,inactive,inactive,inactive,inactive,inactive,inactive,–,–,–,–,inactive
C[C@]12CCC(=O)C(O)=C1CC[C@@H]1[C@@H]2CC[C@]2(C)C(=O)CC[C@@H]12,inactive,29.8 µM (active) and 26.6 µM (active),–,29.8 µM (active) and 26.6 µM (active),inactive,inactive,inactive,inactive,inactive,inactive,75 nM (active) and 53.1 nM (active) and 27.3 nM (active),–,–,23.9 µM [activator] (active) and 21.3 µM [activator] (active) and 34.7 µM [activator] (active),11.9 µM (active) and 5.96 µM (active) and 5.45 µM (active),–,–,–,–,inactive
O=[N+]([O-])c1ccc(O)c([N+](=O)[O-])c1,inactive,–,inactive,54.5 µM (active),inactive,30.8 µM (active) and 61.1 µM (active),61.1 µM (active),inactive,–,30.8 µM (active) and 30.6 µM (active),inactive,–,inactive,inactive,–,–,–,inactive,61.1 µM (active),–
Cc1cccc(N)c1N,inactive,inactive and 19.3 µM (active),19.3 µM (active),21.7 µM (active),inactive,inactive,inactive,inactive,inactive,inactive,inactive,–,–,–,–,–,–,–,–,–
CCC(C)(C)c1ccc(O)cc1,inactive,–,inactive and 61.8 µM (active) and 30.6 µM (active),inactive and 54.5 µM (active),inactive,inactive,inactive,inactive,inactive,inactive,inactive,inactive,inactive,inactive and 15.7 µM [inconclusive] (active) and 55 µM [activator] (active),17.4 µM (active) and 24.3 µM (active),–,–,–,–,inactive
